Experimental data: PubChem BioAssay (NCATS)
Inconclusive results are not listed. Active and inactive are the calls of the source. Unless noted, the call rests on the fitted dose curve; in most records, active means well fitted curve in either direction with a large enough effect (not every such curve was filed as active); inconclusive means small, poorly fitted or top-dose-only effect, or another doubt; inactive means flat fitted curve, though single readings scatter.

Columns and labels:
[1] = target: Lysosomal acid glucosylceramidase (Homo sapiens) (UniProt P04062); test: Glucocerebrosidase-p2 (AID 348; in the data active means potency below about 10 µM; further: potency means the concentration at half of the fitted maximal effect); conditions: purified GBA, blue fluorogenic substrate, 40 min
Sequence of Lysosomal acid glucosylceramidase (Homo sapiens) (P04062 whole entry, looked up): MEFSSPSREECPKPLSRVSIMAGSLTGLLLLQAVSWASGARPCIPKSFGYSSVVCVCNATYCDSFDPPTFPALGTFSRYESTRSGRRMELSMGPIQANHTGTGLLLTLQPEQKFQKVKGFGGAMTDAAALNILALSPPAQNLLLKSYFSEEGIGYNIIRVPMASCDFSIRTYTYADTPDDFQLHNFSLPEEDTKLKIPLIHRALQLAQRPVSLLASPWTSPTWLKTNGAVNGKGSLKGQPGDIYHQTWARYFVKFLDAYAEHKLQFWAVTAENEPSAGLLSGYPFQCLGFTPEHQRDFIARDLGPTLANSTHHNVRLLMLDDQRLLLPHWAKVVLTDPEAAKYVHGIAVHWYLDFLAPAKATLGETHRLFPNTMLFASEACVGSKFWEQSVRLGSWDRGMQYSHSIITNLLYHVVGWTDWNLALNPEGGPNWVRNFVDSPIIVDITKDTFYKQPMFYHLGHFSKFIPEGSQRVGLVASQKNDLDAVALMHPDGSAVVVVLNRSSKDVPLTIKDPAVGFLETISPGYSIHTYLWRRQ
Procedure, shortened: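 Normal human glucocerebrosidase (0.2 nM) with blue fluorogenic substrate (80 uM final) in citrate/phosphate pH 5.9 with 10mM sodium taurocholate, 0.01% tween-20; 40 min RT, NaOH/glycine stop; fluorescence Ex 365/Em 440; AC50 from a titration from 0.6 nM upwards.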

[2] = AP1 Signaling Pathway (AID 357); conditions: ME-180 AP-1-bla reporter, EGF-induced, beta-lactamase ratio, 5 h; at 7.69 µM (top of the series) unless noted;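 further: ME-180 reporter cells stimulated with EGF at its EC50 level; on the % scale 0 is the no-effect control and ±100 the full control effect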
Procedure, shortened: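 In this screen, ME-180 cells in Opti-MEM with 0.5% dialyzed FBS received EC50 EGF and compound titrations for 5 h. AP-1 reporter beta-lactamase was detected via CCF4 ratio, giving AC50 for positive and negative modulators.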

[3] = NFAT Signaling Pathway (AID 444); conditions: Jurkat NFAT-bla M1, carbachol, beta-lactamase ratio, 5 h; at 7.69 µM (top of the series) unless noted;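 further: carbachol stimulus at about its EC50 of 1 µM final; on the % scale 0 is the no-effect control and ±100 the full control effect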
Procedure, shortened: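 Jurkat cells carrying an NFAT-driven β-lactamase reporter and co-transfected muscarinic M1 receptor were treated with compound plus carbachol (1 uM final, an EC50 level) for 5 h at 37 °C. CCF4 loading followed for 1 h at RT; 460/530 nm ratio gave %activity.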

[4] = Stat Signaling Pathway (AID 446); conditions: ME-180 (cervical carcinoma) SIE beta-lactamase reporter, IL-6 stimulated, 5 h; at 7.69 µM (top of the series) unless noted;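 further: ME-180 cervical cancer cells given 40 pM IL-6 alongside compound; SIE-controlled beta-lactamase reporter measured as 460/530 nm FRET emission ratio; on the % scale 0 is the no-effect control and ±100 the full control effect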
Procedure, shortened: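 Overnight-plated ME-180 cells bearing a STAT Inducible Element beta-lactamase reporter; 5 h co-exposure to compound and 40 pM IL-6; values normalized to 300 pM IL-6 and 125 nM JAK inhibitor controls.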

[5] = target: Glucocorticoid receptor (Homo sapiens) (UniProt P04150); test: GR-GFP Redistribution (AID 450;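 active means compounds whose dose series gives a full or clear partial fitted curve of increased nuclear translocation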; further: potency means the concentration at half of the fitted maximal effect); conditions: U2OS GR-GFP nuclear translocation, laser cytometry, 2 h
Sequence of Glucocorticoid receptor (Homo sapiens) (P04150 whole entry, looked up, the tested form may be a part): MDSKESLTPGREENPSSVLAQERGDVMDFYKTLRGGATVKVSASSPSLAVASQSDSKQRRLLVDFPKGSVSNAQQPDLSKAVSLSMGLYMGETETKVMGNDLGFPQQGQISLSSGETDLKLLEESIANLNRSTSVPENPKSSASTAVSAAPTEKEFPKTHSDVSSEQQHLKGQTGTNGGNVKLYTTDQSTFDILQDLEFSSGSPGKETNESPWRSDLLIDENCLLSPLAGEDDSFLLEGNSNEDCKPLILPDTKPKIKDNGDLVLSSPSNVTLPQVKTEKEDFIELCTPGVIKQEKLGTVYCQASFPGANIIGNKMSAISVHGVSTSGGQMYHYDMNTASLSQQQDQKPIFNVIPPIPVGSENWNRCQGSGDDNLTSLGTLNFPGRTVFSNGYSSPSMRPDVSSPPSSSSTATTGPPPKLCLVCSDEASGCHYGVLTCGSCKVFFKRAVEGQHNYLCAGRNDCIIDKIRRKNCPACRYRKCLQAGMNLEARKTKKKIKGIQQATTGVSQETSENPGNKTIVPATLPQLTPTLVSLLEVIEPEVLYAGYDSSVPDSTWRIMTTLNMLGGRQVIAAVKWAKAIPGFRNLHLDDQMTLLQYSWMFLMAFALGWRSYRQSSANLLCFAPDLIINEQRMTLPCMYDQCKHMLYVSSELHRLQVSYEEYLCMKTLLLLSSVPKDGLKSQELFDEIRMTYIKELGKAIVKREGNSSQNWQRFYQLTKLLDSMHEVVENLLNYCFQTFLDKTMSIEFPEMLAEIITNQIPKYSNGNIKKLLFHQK

[6] = target: Glucocorticoid receptor (Homo sapiens) (UniProt P04150); test: GR-EFC Redistribution (AID 451; calls by dose curve; further: potency means the concentration at half of the fitted maximal effect); conditions: CHO-K1 GR-EFC translocation, beta-gal luminescence, 2 h
Procedure, shortened: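 CHO-K1 cells stably expressing nuclear-localized β-gal enzyme acceptor and GR fused C-terminally to the enzyme donor fragment; ligand-driven nuclear translocation restores β-gal by complementation. Compounds titrated up to 46 uM final, 2 h at 37 °C; luminescence read.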

[7] = target: Mitogen-activated protein kinase 10 (Mus musculus) (UniProt Q61831); test: JNK3 AlphaScreen Assay (AID 530); conditions: JNK3 lysate, c-Jun phosphorylation; series mostly up to 11.4 µM;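 further: kinase came from lysate of stimulated human HepG2 cells; signal reports phosphorylation of biotinylated GST-cJun 1-79 at Ser73 with 10 µM ATP; on the % scale 0 is the no-effect control and ±100 the full control effect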
Procedure, shortened: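 Biotinylated GST-cJun(1-79) served as substrate for JNK3 in HepG2 lysates stimulated with IL-1beta and TNF-alpha. ATP was 10 uM final, pH 7.6. Ser73 phosphorylation was quantified by AlphaScreen (680 nm excitation).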

[8] = target: 3',5'-cyclic-AMP phosphodiesterase 4B (Homo sapiens) (UniProt Q07343); test: qHTS Assay for Inhibitors of PDE-IV (AID 607; active means well fitted activation curve with a large enough effect in the main read-out, with a control signal flat, not every such curve was filed as active; further: % of control where 0% means no effect); conditions: HEK293 ACTOne CNG channel cells, membrane potential fluorescence; series mostly up to 22.9 µM
Sequence of 3',5'-cyclic-AMP phosphodiesterase 4B (Homo sapiens) (Q07343 whole entry, looked up): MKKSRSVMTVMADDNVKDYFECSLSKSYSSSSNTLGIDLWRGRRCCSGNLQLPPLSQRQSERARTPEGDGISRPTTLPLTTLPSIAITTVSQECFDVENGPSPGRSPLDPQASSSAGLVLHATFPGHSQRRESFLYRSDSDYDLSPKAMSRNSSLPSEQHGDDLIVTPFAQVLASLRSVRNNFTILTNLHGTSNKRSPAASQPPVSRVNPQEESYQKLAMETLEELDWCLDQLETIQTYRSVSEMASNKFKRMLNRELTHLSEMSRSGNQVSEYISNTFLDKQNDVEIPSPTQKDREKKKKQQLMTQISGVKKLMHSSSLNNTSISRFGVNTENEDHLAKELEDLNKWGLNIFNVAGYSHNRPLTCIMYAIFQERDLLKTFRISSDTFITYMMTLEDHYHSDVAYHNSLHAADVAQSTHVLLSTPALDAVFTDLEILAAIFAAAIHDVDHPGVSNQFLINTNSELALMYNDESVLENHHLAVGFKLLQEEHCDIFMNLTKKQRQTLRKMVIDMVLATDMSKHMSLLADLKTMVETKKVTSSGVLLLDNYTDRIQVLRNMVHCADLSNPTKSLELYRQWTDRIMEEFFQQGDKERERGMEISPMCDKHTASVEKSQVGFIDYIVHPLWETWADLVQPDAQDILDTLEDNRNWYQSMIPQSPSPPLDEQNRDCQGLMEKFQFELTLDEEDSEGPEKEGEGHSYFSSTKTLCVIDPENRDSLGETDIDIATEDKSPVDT
Procedure, shortened: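 Live HEK293 cells with a modified cyclic nucleotide-gated (CNG) channel report intracellular cAMP via membrane-potential dye fluorescence (ex 535/em 590 nm). Endogenous PDE-IV was targeted. Compounds were tested at up to 22.9 uM final; RO 20-1724 100 uM served as control.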

Nc1nc2c(c(=O)[nH]1)CN(CCCN1CCOCC1)CN2
inactive: Potency [1] > 11.4 µM | activity change, negative = inhibition [2] 1.77% | activity change, negative = inhibition [3] 5.13% | activity, negative = inhibition [4] 12.2% | Potency [5] > 46 µM | Potency [6] > 9.22 µM | Potency [7] | Potency [8]

Cc1cc2c(SCc3ccccc3Cl)nc(N)nc2nc1C
inactive: Potency [1] > 11.4 µM | activity change, negative = inhibition [2] -22.2% | activity change, negative = inhibition [3] 15% | activity, negative = inhibition [4] -10.5% | Potency [5] > 46 µM | Potency [6] > 9.22 µM | Potency [7] | Potency [8]

C[N+](C)(C)CC(=O)N/N=C\c1c(O)ccc2ccccc12
inactive: Potency [1] > 11.4 µM | activity change, negative = inhibition [2] 3.17% | activity change, negative = inhibition [3] -5.58% | activity, negative = inhibition [4] 10.1% | Potency [5] > 46 µM | Potency [6] > 9.22 µM | Potency [7] | Potency [8]

c1ccc(CO[C@H]2NCCN2Cc2ccccc2)cc1
inactive: Potency [1] > 11.4 µM | activity change, negative = inhibition [2] 11% | activity change, negative = inhibition [3] 9.93% | activity, negative = inhibition [4] 12.8% | Potency [5] > 46 µM | Potency [6] > 9.22 µM | Potency [7] | Potency [8]

O=C(O)CCC(=O)c1ccc[nH]1
inactive: Potency [1] > 11.4 µM | activity change, negative = inhibition [2] -0.936% | activity change, negative = inhibition [3] 3.55% | activity, negative = inhibition [4] 3.5% | Potency [5] > 46 µM | Potency [6] > 9.22 µM | Potency [7] | Potency [8]

CC(=O)Nc1ccc(-c2cc(C(=O)O)c3cc4ccccc4cc3n2)cc1
inactive: Potency [1] > 11.4 µM | activity change, negative = inhibition [2] 7.67% | activity change, negative = inhibition [3] 5.02% | activity, negative = inhibition [4] -2.25% | Potency [5] > 46 µM | Potency [6] > 9.22 µM | Potency [7] | Potency [8]

COc1nc(Cl)nc(Cl)c1Cl (tested in a mixture with another compound)
inactive: Potency [1] > 11.4 µM | activity change, negative = inhibition [2] 2.89% | activity change, negative = inhibition [3] 3.88% | activity, negative = inhibition [4] 7.12% | Potency [5] > 46 µM | Potency [6] > 9.22 µM | Potency [7] | Potency [8]

CC(CO)(CO)Nc1ncnc2ccccc12
inactive: Potency [1] > 11.4 µM | activity change, negative = inhibition [2] 4.46% | activity change, negative = inhibition [3] 9.62% | activity, negative = inhibition [4] 12.4% | Potency [5] > 46 µM | Potency [6] > 9.22 µM | Potency [7] | Potency [8]

CN(C)Cc1cc(C(C)(C)C)cc(CN(C)C)c1O
inactive: Potency [1] > 11.4 µM | activity change, negative = inhibition [2] 12.4% | activity change, negative = inhibition [3] 3.21% | activity, negative = inhibition [4] -1.5% | Potency [5] > 46 µM | Potency [6] > 9.22 µM | Potency [7] | Potency [8]

Cc1ncc(CSc2ccccc2N)c(CO)c1O
inactive: Potency [1] > 11.4 µM | activity change, negative = inhibition [2] 6.48% | activity change, negative = inhibition [3] 1.52% | activity, negative = inhibition [4] -0.62% | Potency [5] > 46 µM | Potency [6] > 9.22 µM | Potency [7] | Potency [8]

O=S1(=O)CCN(Cc2ccccn2)CC1
inactive: Potency [1] > 11.4 µM | activity change, negative = inhibition [2] 0.374% | activity change, negative = inhibition [3] 13% | activity, negative = inhibition [4] -10.3% | Potency [5] > 46 µM | Potency [6] > 9.22 µM | Potency [7] | Potency [8]

CC(C)[C@H](N=Cc1ccccc1O)C(=O)O
inactive: Potency [1] > 11.4 µM | activity change, negative = inhibition [2] -4.87% | activity change, negative = inhibition [3] 4.44% | activity, negative = inhibition [4] -0.012% | Potency [5] > 46 µM | Potency [6] > 9.22 µM | Potency [7] | Potency [8]

Cc1cc2c(=O)[nH]c(N)nc2nc1C
inactive: Potency [1] > 11.4 µM | activity change, negative = inhibition [2] 1.82% | activity change, negative = inhibition [3] 7.25% | activity, negative = inhibition [4] 9.62% | Potency [5] > 46 µM | Potency [6] > 9.22 µM | Potency [7] | Potency [8]

Cc1cccc2cc3ccc4ccccc4c3cc12
inactive: Potency [1] > 11.4 µM | activity change, negative = inhibition [2] -0.591% | activity change, negative = inhibition [3] -3.47% | activity, negative = inhibition [4] 19.6% | Potency [5] > 46 µM | Potency [6] > 9.22 µM | Potency [7] | Potency [8]

CC(=O)[C@H]1CC[C@@H]2[C@]1(C)CC=C1[C@]23C=C[C@]2(C[C@H](O)CC[C@@]12C)[C@H](C(=O)O)[C@@H]3C(=O)O
inactive: Potency [1] > 11.4 µM | activity change, negative = inhibition [2] -6.74% | activity change, negative = inhibition [3] 13% | activity, negative = inhibition [4] 3.06% | Potency [5] > 46 µM | Potency [6] > 9.22 µM | Potency [7] | Potency [8]

O=C(O)CCNCC(=O)O
inactive: Potency [1] > 11.4 µM | activity change, negative = inhibition [2] 2.01% | activity change, negative = inhibition [3] 0.769% | activity, negative = inhibition [4] -2.35% | Potency [5] > 46 µM | Potency [6] > 9.22 µM | Potency [7] | Potency [8]

c1ccc(CN2COc3c(ccc4c5c(ccc34)CN(Cc3ccccc3)CO5)C2)cc1
inactive: Potency [1] > 11.4 µM | activity change, negative = inhibition [2] -0.336% | activity change, negative = inhibition [3] 7.9% | activity, negative = inhibition [4] 8.56% | Potency [5] > 46 µM | Potency [6] > 9.22 µM | Potency [7] | Potency [8]
